Reference: the supplement of paper PMC6555819

Columns and labels:
Test in all cases: PBM binding z-score (relative to random genomic background probes); higher = stronger binding; sequences stand for … in GC…GCGATTGACAGCGTAGAATGAAGG
[1] = test system: FXR:RXRa (NR concentration 270 nM, RXRa partner concentration 90 nM)
How it was run: (§1)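 Custom Agilent 4×180K protein-binding microarrays carried double-stranded probes. Their 34-nt variable regions held direct-repeat seeds, single-nucleotide variants, half-site ablations and random human genomic background sequences. Arrays were incubated 1 h with ligand-free nuclear receptor dimers in PBS pH 7.4, 2% milk, 0.02% Triton X-100, 1 mM DTT, 0.2 mg/mL BSA and 0.4 mg/ml salmon testes DNA. Antibodies against each partner (one per run) detected binding, and scanned fluorescence was regression-normalized. Binding z-scores use random background probes as reference.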

[2] = test system: LXRa:RXRa (NR concentration 270 nM, RXRa partner concentration 90 nM)
How it was run: as §1

[3] = test system: LXRa homodimer (NR concentration 270 nM)
How it was run: as §1

[4] = test system: LXRb:RXRa (NR concentration 270 nM, RXRa partner concentration 90 nM)
How it was run: as §1

[5] = test system: LXRb homodimer (NR concentration 270 nM)
How it was run: as §1

[6] = test system: PPARa:RXRa (NR concentration 270 nM, RXRa partner concentration 90 nM)
How it was run: as §1

[7] = test system: PPARg:RXRa (NR concentration 180 nM, RXRa partner concentration 90 nM)
How it was run: as §1

[8] = test system: PPARg:RXRa 270nM:90nM, anti-RXR (NR concentration 270 nM, RXRa partner concentration 90 nM)
How it was run: as §1

[9] = test system: PPARg:RXRa 30nM:10nM, anti-RXR (NR concentration 30 nM, RXRa partner concentration 10 nM)
How it was run: as §1

[10] = test system: PPARg:RXRa 90nM:30nM, anti-RXR (NR concentration 90 nM, RXRa partner concentration 30 nM)
How it was run: as §1

[11] = test system: PPARg:RXRa DBDmut IVT, anti-RXR (DBD mutation: RXRa K156A/R161A, NR concentration 270 nM, RXRa partner concentration 90 nM)
How it was run: as §1

[12] = test system: PPARg:RXRa IVT, anti-PPARg (NR concentration 270 nM, RXRa partner concentration 90 nM)
How it was run: as §1

[13] = test system: PPARg DBDmut:RXRa IVT, anti-PPARg (DBD mutation: PPARg1 K132A/R137A, NR concentration 270 nM, RXRa partner concentration 90 nM)
How it was run: as §1

[14] = test system: PPARg DBDmut IVT, anti-PPARg (DBD mutation: PPARg1 K132A/R137A, NR concentration 270 nM)
How it was run: as §1

[15] = test system: PPARg homodimer (NR concentration 180 nM)
How it was run: as §1

[16] = test system: PXR:RXRa (NR concentration 270 nM, RXRa partner concentration 90 nM)
How it was run: as §1

[17] = test system: PXR homodimer (NR concentration 270 nM)
How it was run: as §1

[18] = test system: RARa:RXR (NR concentration 270 nM, RXRa partner concentration 90 nM)
How it was run: as §1

[19] = test system: RARa homodimer (NR concentration 270 nM)
How it was run: as §1

[20] = test system: RARb:RXRa (NR concentration 270 nM, RXRa partner concentration 90 nM)
How it was run: as §1

Sequence	PBM binding z-score [1]	PBM binding z-score [2]	PBM binding z-score [3]	PBM binding z-score [4]	PBM binding z-score [5]	PBM binding z-score [6]	PBM binding z-score [7]	PBM binding z-score [8]	PBM binding z-score [9]	PBM binding z-score [10]	PBM binding z-score [11]	PBM binding z-score [12]	PBM binding z-score [13]	PBM binding z-score [14]	PBM binding z-score [15]	PBM binding z-score [16]	PBM binding z-score [17]	PBM binding z-score [18]	PBM binding z-score [19]	PBM binding z-score [20]
CGAACTTGGTCAAGGACAGTGAATCTCCGCACGC	0.162	-0.375	-0.73	-0.622	-1.03	-0.114	0.382	0.0325	-0.999	-0.567	1.01	0.689	-0.557	-0.422	-0.784	-0.25	-0.515	-0.377	-0.435	1.34
CGTCAAAGTTCAACCAAGGTAACGTAAAGCACGC	7.34	6.27	4.15	4.07	1.7	5.02	5.31	5.53	2.39	4.77	0.703	2.22	0.566	0.664	3.1	5.55	4.15	4.39	1.73	5.25
CGTCCAAGATCAGCAGGTCAGTGAAAGCGACGTG	0.239	0.32	0.0834	0.195	-0.306	0.671	0.0765	0.227	-0.568	-0.405	0.000191	-0.104	-0.863	-0.238	0.712	0.136	-0.221	0.583	-0.407	1.97
CCTGCTAGGTCAATAGTCAGCTAAAGCAGCTCGC	2.43	1.66	-0.401	0.931	0.148	2.28	2.33	2.95	0.219	1.9	3.97	3.08	-0.361	-0.649	0.586	0.324	-0.908	0.911	-1.08	3.45
GTACCAAGGTGAATAGGTCCTTGATGAGTAGGCG	0.104	0.0189	-0.541	-0.255	-0.745	1.27	0.918	0.908	0.0599	0.237	1.68	1.9	-0.22	-0.0495	0.461	-0.118	-0.138	0.337	0.144	1.23
TCGAGTAGGTTACGAATGGGGCATTCAGCTTTCT	0.143	0.677	-0.52	0.42	-0.693	0.834	0.32	0.972	0.971	0.914	3.5	2.62	-0.724	-1.15	-0.342	-0.00987	-0.855	0.446	-0.789	0.855
CCAACTGGGGCAAGGTTACCATAACGCACAGCCA	0.213	0.726	-0.0339	0.872	-0.862	2.49	4.28	4.62	2.01	4.22	5.12	5.51	0.138	-0.27	0.543	0.378	0.0268	0.879	0.291	1.78
TCTTGTAGATCAACAGGAGGTTAAGAACGATCGA	0.185	0.857	0.191	0.748	-0.245	1.36	0.136	1.3	2.75	1.81	1.71	0.594	0.843	0.593	0.264	0.722	-0.175	0.889	0.0224	0.446
CGTCCATGGTCATAGGAGGTCAGTGAAGACAGAT	1.81	3.6	1.31	2.3	-0.0706	2.59	0.994	1.19	-0.128	0.421	0.484	2.01	-0.127	-0.368	2.09	3.77	0.616	2.79	0.333	2.91
CCAGACAGGTGAGAAGGTAACTAAGCCTCGATTA	-0.00461	0.0397	-0.256	-0.0609	-0.426	0.532	0.439	0.258	-0.00796	-0.013	0.948	0.601	-0.627	-0.192	0.387	-0.327	0.346	-0.102	0.36	0.585
AGAACGAGGGCACTGAGTTGATAGCACGGGTGGC	0.0718	-0.082	-0.301	-0.236	-0.887	1.52	1.5	1.04	0.0133	0.347	3.56	2.9	0.453	0.196	0.00559	1.21	4.15	0.453	-0.261	2.09
CAAACTAGGTCACCGGATGGTCAAAGTCCGCATG	4.23	3.25	0.505	2.57	0.435	5.4	8.96	7.39	5.71	7.25	8.46	8.82	4.83	2.57	3.76	2.49	0.137	3.77	1.02	4.29
AGAATGAGGTTATACGTAGTTCAGGGAAGAAAGT	2.23	3.06	0.289	1.93	-0.31	3.55	1.85	2.29	0.654	1.49	3.46	2.53	1.03	0.605	0.814	3.07	0.774	2.66	0.46	1.96
CCTACTGGTCCAAAGGTCATTGATTCCAATGCTC	4.78	5.17	4.86	5.02	1.52	5.67	9.11	9.11	7.82	9.09	1.53	4.41	0.302	0.567	3.79	5.35	2.05	5.46	1.48	4.42
GATACAGGGTCAAGGCCAGATTACGCGTATTGAT	7.02	4.53	0.129	4.07	0.268	5.77	5.99	5.29	2.36	4.09	2.74	4.03	2.24	1.3	3.72	4.43	0.645	5.48	1.59	4.65
CGAATGAGGGCATGAGTTGATAGCAAATGCCGAT	0.504	0.377	-0.461	0.209	-0.511	1.7	1.92	1.99	0.599	1.49	4	3.15	0.455	-0.417	0.0655	0.525	0.166	0.61	-0.437	1.8
GCGACTGGGGCAAAGCAGGTAACCATAAGGTTGG	-0.15	-0.576	-0.622	-0.339	-0.997	0.96	1.1	1.08	-0.433	0.285	4.21	3.7	-0.574	-0.498	-0.0633	-0.292	-0.741	0.385	-0.971	0.691
ATCGATAGGTCGAAGGTGAGTATACCCACCCGAA	0.952	0.85	-0.301	0.557	-0.268	2.9	4.53	5.41	3.58	5.43	-0.27	1.54	0.544	-0.0222	0.323	0.78	0.0246	2.02	-0.0833	1.76
AATACAGGGTCATGGTAGGCCAGAGTACGCACAG	7.24	6.51	2.02	4.67	1.09	6.07	6.85	6.13	2.87	4.97	2.45	4.41	2.48	1.13	3.31	4.8	0.859	5.21	1.28	4.25
CTCGAAAGGTCGGTTAAGGTGAGTATACGGATAA	3.06	2.1	0.202	1.84	0.111	3.04	0.591	1.48	0.313	0.943	0.549	1.14	0.246	0.287	1.69	2.61	0.341	1.97	0.996	3.22
TAACCTAGGTCATGCGGGCCAGTATAGTGTCGGC	4.19	4.46	1.83	2.55	-0.0591	4.09	4.16	3.58	1.11	2.56	3.49	4.46	0.354	0.297	1.08	1.84	-0.126	2.5	0.00748	3.89
ACTAGCAGGCCAAGTTTGGGGCACTCAAACAAAG	-0.415	-0.546	-0.667	-0.397	-1.03	-0.148	-0.208	-0.509	-0.663	-0.441	0.771	0.921	-0.182	-0.0456	-0.843	-0.333	-0.763	0.00988	-0.881	0.744
CTCGTAAGGTCGGTTGAGGTGAGTATACGGATAA	2.14	1.03	-0.261	0.701	-0.404	1.46	0.0124	0.578	-0.175	0.326	0.0738	0.679	-0.123	0.104	0.333	2.72	0.279	1.82	-0.0631	2.29
CCTTACGGGTCACGAGGTTATAGGACGACGAGCG	6.8	4.66	0.193	3.75	-0.117	5.93	7.51	6.72	3.51	5.65	4.3	5.38	1.39	0.939	1.95	4.53	0.176	5.99	1.17	4.56
CCTAGCAGGCCAGGATCACTCAAGCATTTCGCTT	-0.0228	-0.302	-0.315	-0.395	-0.796	-0.414	-0.143	-0.455	-0.969	-0.909	0.271	-0.507	-1.72	-1.21	-0.29	-0.547	-0.646	-0.792	-0.0748	-0.149
ACTAGCTGGCCAAGGGTCACTCAAGATTAGTCCG	2.23	2.82	0.129	2.53	-0.388	3.71	4.25	5.31	3.16	5.05	-0.256	1.86	-0.605	-0.878	1.67	2.92	-0.559	3.54	-0.213	3.34
TCATATAGGTAAACAGGTGTAAGTCCGTAAGTTA	0.827	0.785	-0.0064	0.69	-0.189	1.41	1.35	2.56	3.79	3.09	3.98	2.97	1.63	0.913	1.12	0.63	0.672	0.946	1.32	0.512
CGTCAAAGTTCAAGATAACGTAACAGAAAGCAGC	6.13	5.32	2.94	3.5	1.64	4.45	4.44	4.96	2.17	3.75	0.612	1.57	1.5	1.52	3.29	4.2	3.04	3.35	2.34	4.9
CCTATTTGTTGACCATAAGGGCAACCGAAGCTCG	0.863	0.511	0.84	0.696	1.12	0.847	0.437	0.529	0.245	0.342	0.427	0.84	0.694	0.679	1.94	1.09	0.998	1.35	1.45	1.72
